Screening data deposited in PubChem by National Center for Advancing Translational Sciences (NCATS).
Pf Dd2 growth: Plasmodium falciparum Dd2 growth inhibition; P. falciparum Dd2 growth, SYBR Green, 72 h; Potency, µM (series often up to 28.9 µM), for inactives: at the highest dose activity, negative = inhibition, hits mostly inhibitors; actives 4.3% (n = 120,000); AID 1347417; active = well fitted inhibition curve with a large enough effect;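 also: plate controls were DMSO vehicle for no effect and reference drug for full effect; nearly all actives have a fitted effect of over 65% in size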
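Infected erythrocytes (Dd2, 0.3% parasitemia, 2.5% hematocrit final) are added to compound in RPMI-1640/Albumax II medium, grown 72 h at 37C in low oxygen, then lysed with saponin/Triton-X containing SYBR Green and read by fluorescence.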
* hit, by the source's call; i = inactive; [ ] = dose if it differs, or a comment. Many of the other results were omitted from the sample, so hits are more common in it than they were. Potency is read from the fitted curve at half-maximal effect.

SMILES | Pf Dd2 growth
CN1C(=O)C2(CCN(Cc3cncs3)C2)c2ccccc21 (stereo unspecified) | i
CCOc1ccccc1NC(=O)N1CCCC(c2noc(COC)n2)C1 (stereo unspecified) | 5%
COc1ccc(CC(=O)NCCc2sc(-c3ccc(Cl)cc3)nc2C)cc1OC | i
CCCCn1c(NCc2ccc(OC)cc2O)nc2ccccc21 | 7.9µM*
Cc1nc2cccnc2n1CC1CCCN(S(=O)(=O)c2ccc(C(C)C)cc2)C1 (stereo unspecified) | i
NC(=O)CNC(=O)C1=C[C@@H](NC(=O)Nc2cccc(F)c2)[C@@H](O)[C@H](O)C1 | 1%[44.1 µM]
O=C1NC2(CCN(Cc3ccc(C(F)(F)F)cc3)C2)Oc2ccccc21 (stereo unspecified) | i
COc1ccc(-c2n[nH]c3c2CC(=O)N(Cc2ccccc2F)C3)cc1F | -20%[44.1 µM]
Cc1ccc(C(=O)Nc2ccc3c(N4CCOCC4)ncnc3c2)cc1C | 11µM*
COc1cc(OC)cc(-c2nc(C3CC(=O)N(c4ccc(F)c(Cl)c4)C3)no2)c1 (stereo unspecified) | 83%
Cc1cccc(CNC(=O)c2oc3c(c2C)-c2nn(Cc4cccc(Cl)c4)cc2CC3)c1 | -5%
CC(C)C[C@@H]1N[C@H](C(=O)NC2CCCC2)Cc2cn(Cc3nccn3C)c3cccc1c23 | -5%[44.1 µM]
Cc1cc(NC(=O)c2ccc3c(c2)N(Cc2cccc(Cl)c2)C(=O)c2ccccc2S3=O)ccc1Br (stereo unspecified) | 10µM*
Cc1ccc(CN2CCc3nn(Cc4ccccc4)c(=O)n3CC2)nc1 | i
COc1ccc(C(=O)c2oc3ccccc3c2NC(=O)c2ccc(F)cc2)cc1 | 34%[5.79 µM]
Cn1cccc1C(=O)N1CCCC(c2nc(CCOCC3CCOCC3)no2)C1 (stereo unspecified) | -24%
CCCNC(=O)O[C@@H]1CC[C@]2(C)[C@H](CC[C@@H](O)[C@H]2CC(=O)N2CCCCC2)[C@]1(C)CO | i
Cc1cn2nc(C(=O)NC3CCCC3)cc2c(N2CCCC2)n1 | i
c1ccc(-c2nc(NCc3cc4n(n3)CCCNC4)c3ccccc3n2)cc1 | 7.9µM*
Cc1ccccc1Nc1sc(C(=O)c2ccccc2)c(N)c1S(C)(=O)=O | i[5.79 µM]
